Source: PubChem BioAssay (National Center for Advancing Translational Sciences (NCATS))
In the library only some 12% were active in any assay of this set; here they are far more common.
JMJD2A Tudor inh – qHTS Assay for Inhibitors of JMJD2A-Tudor Domain; Lysine-specific demethylase 4A (Homo sapiens), O75164; AID 504339, 2011; AlphaScreen JMJD2A-Tudor / H3K4me3 peptide binding; Potency, µM (highest dose often 114 µM), without a hit: at the highest dose activity change, negative = inhibition, usual class: inhibitors; actives 4.4% (n = 390,000); further: on the % scale 0 is the no-effect control and ±100 the full control effect; nearly all actives have a fitted effect of over 50% in size
Target sequence (O75164 whole entry, looked up, the tested form may be a part): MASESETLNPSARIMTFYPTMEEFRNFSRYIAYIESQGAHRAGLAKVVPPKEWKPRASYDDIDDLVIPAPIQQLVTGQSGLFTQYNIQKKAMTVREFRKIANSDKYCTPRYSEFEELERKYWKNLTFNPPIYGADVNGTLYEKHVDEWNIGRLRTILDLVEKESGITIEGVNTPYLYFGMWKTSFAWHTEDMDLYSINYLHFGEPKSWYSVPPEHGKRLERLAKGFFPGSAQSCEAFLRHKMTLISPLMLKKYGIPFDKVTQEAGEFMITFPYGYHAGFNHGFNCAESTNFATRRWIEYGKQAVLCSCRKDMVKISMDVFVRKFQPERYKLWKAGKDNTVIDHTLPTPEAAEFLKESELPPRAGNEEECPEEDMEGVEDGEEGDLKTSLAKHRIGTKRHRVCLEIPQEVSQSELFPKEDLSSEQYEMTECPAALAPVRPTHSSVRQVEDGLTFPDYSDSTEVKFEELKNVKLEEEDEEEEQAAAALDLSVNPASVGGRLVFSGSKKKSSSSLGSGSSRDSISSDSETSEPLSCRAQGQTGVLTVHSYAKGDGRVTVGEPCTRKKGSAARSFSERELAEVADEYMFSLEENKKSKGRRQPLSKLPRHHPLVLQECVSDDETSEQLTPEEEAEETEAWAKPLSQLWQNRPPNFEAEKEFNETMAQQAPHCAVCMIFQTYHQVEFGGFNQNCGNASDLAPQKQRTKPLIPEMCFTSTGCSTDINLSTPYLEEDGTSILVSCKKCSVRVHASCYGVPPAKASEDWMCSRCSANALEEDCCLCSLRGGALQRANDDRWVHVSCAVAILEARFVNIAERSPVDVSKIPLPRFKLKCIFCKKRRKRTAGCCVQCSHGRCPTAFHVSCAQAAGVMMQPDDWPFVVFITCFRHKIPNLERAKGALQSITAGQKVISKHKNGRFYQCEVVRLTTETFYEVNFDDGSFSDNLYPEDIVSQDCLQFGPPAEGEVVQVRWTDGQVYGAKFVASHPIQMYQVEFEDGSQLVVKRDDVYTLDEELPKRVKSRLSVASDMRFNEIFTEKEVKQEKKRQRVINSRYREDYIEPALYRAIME
Sfp inh – qHTS Assay for Inhibitors of Bacillus subtilis Sfp phosphopantetheinyl transferase (PPTase); AID 1490, 2009; actives 3.5% (n = 310,000); Potency, µM, for inactives: largest response in the series, negative = inhibition, hits mostly inhibitors; Biochemical Sfp PPTase activity, qHTS;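 further: the enzyme is Sfp with the accession as filed and its product quenches rhodamine fluorescence; 0% = enzyme reaction without inhibitor and -100% = no enzyme wells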
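Buffer: 50 mM Hepes-Na pH 7.6, 10 mM MgCl2, 0.01% Nonidet P-40, 0.01% BSA. Enzyme 15 nM, pre-exposed to compound 15 min; substrates then added and fluorescence change tracked over 30 min.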
TDP1 block – qHTS Assay for Inhibitors of Tyrosyl-DNA Phosphodiesterase (TDP1); actives 0.28% (n = 350,000); recombinant TDP1, AlphaScreen DNA substrate cleavage; Tyrosyl-DNA phosphodiesterase 1 (Homo sapiens), Q9NUW8; AID 485290, 2010; Potency, µM (series often up to 130 µM), without a hit: top-dose activity change, negative = inhibition, usual class: inhibitors; further: on the % scale 0 is the no-effect control and ±100 the full control effect; nearly all actives have a fitted effect of over 40% in size
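AlphaScreen read-out: signal falls as enzyme removes the 3' tyrosine-FITC from a 5'-biotinylated DNA oligo (15 nM, 5 min, RT). Enzyme was E. coli-made recombinant Tdp1 at 1 nM, exposed to compound for 15 min beforehand; beads 10 ug/ml, 10 min.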
BAZ2B inh – qHTS Assay for Inhibitors of BAZ2B; AlphaScreen BAZ2B-H3K14Ac peptide displacement; Potency, µM (titrated, usually from 114 µM), for the others: top-dose activity change, negative = inhibition, actives largely listed as inhibitors; actives 4.4% (n = 360,000); AID 504333, 2011; further: on the % scale 0 is the no-effect control and ±100 the full control effect; nearly all actives have a fitted effect of over 60% in size
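Inhibition is scored as reduced AlphaScreen emission. The BAZ2B/b-H3(5-23)K14Ac complex (50 nM each) in PBS pH 7.4, 0.01% Tween-20 meets compound (up to 110 uM) for 30 min at RT before bead addition.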
G9a inh – qHTS Assay for Inhibitors of Histone Lysine Methyltransferase G9a. Potency, µM (doses to about 102 µM), for the others: top-dose activity, negative = inhibition, usual class: inhibitors. AID 504332, 2011. G9a H3K9 monomethylation, AlphaScreen, 2 h. actives 8.8% (n = 350,000); further: on the % scale 0 is the no-effect control and ±100 the full control effect; nearly all actives have a fitted effect of over 75% in size
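Compounds were preincubated with 20 nM G9a for 15 min, after which biotinylated H3K9 peptide (500 nM) and SAM (20 uM) started a 2 h room-temperature reaction. Monomethylated product was quantified by antibody-based AlphaScreen chemiluminescence.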
HP1b binding inh – HTS for Inhibitors of HP1-beta Chromodomain Interactions with Methylated Histone Tails | Chromobox protein homolog 1 (Homo sapiens), P83916 | AlphaScreen HP1-beta / biotin-H3K9me3 peptide binding | Potency, µM (doses to about 114 µM), for inactives: at the highest dose activity change, negative = inhibition, usual class: inhibitors | actives 0.56% (n = 390,000); further: nearly all actives have a fitted effect of over 70% in size
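Compound inhibition of the preformed complex between 50 nM HP1-beta and 50 nM biotinylated H3K9me3 peptide was read by AlphaScreen. Buffer was PBS pH 7.4 with 0.01% Tween-20. Incubations ran 30 min at room temperature, with 10 ug/mL donor/acceptor beads.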
An asterisk follows results filed as active; ? = inconclusive; . = not tested or not shown; [ ] = dose if it differs, or a comment. The call rests on the fitted dose curve; in most records, active means well fitted curve in the direction sought with a large enough effect; inconclusive means small, poorly fitted or top-dose-only effect, or another doubt; inactive means no such curve, though single readings can be large; an effect the other way counts as inactive or inconclusive. Potency means the concentration at half of the fitted maximal effect.

SMILES	JMJD2A Tudor inh	Sfp inh	TDP1 block	BAZ2B inh	G9a inh	HP1b binding inh
COC(=O)C1=C(C)NC(=O)/C1=C\c1cc(C)n(-c2ccccc2)c1C	?	?	7.9%	?	39.8µM*	-14.7%
COc1ccc(NC(=O)C(Cc2ccccc2)n2cccc2)cc1OC (centres undefined)	?	15.1%	10.3%	?	-41.2%[59 µM]	?
CC(C)(C)NC(=O)CSc1nnc(NC(=O)CCn2cnc3ccccc3c2=O)s1	25.1µM*	1.5%	5.2%	9.9%	-3.7%[59 µM]	20.7%
CCN(CC)c1ccc(/C=N/N=C(N)N)c(O)c1	?	6.2%	7.4%	-37.6%	-49.9%	0.0%
CC1CCN(C(=O)Cn2nnc(-c3ccc([N+](=O)[O-])cc3)n2)CC1	-16.4%	3.7%	.	11.8%[0.457 µM]	?	11.3%
CCSCc1nnc(SCC(=O)c2ccc(OC)cc2)n1C	50.1µM*	-22.6%	-11.0%	-0.3%	?	2.4%
Cc1nc2sc(C(c3ccco3)N3CCC(Cc4ccccc4)CC3)c(O)n2n1 (centres undefined)	?	35.5µM*	5.2%	-34.6%	?	-4.3%
CCCN1Cc2cccc(C(=O)Nc3cc(Cl)ccc3C)c2C1=O	-27.9%	.	0.0%	-6.2%	5.4%[59 µM]	20.9%
CC(C)(C)c1ccc(CN(Cc2ccco2)c2cnc(S(C)(=O)=O)nc2C(=O)Nc2ccc(F)cc2)cc1	-19.2%	.	3.6%	?	2.5%[59 µM]	36.2%
COc1ccc(-n2nc3c(N4CCC(C(=O)NCCc5ccco5)CC4)nnc(C)c3c2C)cc1	50.1µM*	-3.6%	-2.4%	-8.4%	-17.3%	23.5%
COc1cccc(C(=O)OCC(=O)c2c(N)n(C)c(=O)n(C)c2=O)c1	-6.9%	.	-2.3%[56.1 µM]	?	21.5%[2.33 µM]	2.9%
COc1ccc(CN2CCC(N3CC(C)OC(C)C3)CC2)c(OC)c1OC (centres undefined)	20µM*	56.2µM*	.	?	.	?
CCc1ccccc1N(C)C(=O)c1cn(-c2cccc(OC)c2)c(=O)c2ccccc12	-23.7%	.	1.3%	-4.4%	2.6%[59 µM]	2.9%
COc1ccc2c(-c3ccccc3)cc(=S)[nH]c2c1	-14.6%	4.6%	.	-16.1%	?	11.9%
O=C(CNC(=O)c1ccc2ccccc2c1)OC(C(=O)Nc1cc(C(F)(F)F)ccc1Cl)c1ccccc1 (centres undefined)	-17.8%	.	-13.0%	.	.	.
O=C(O)c1cccc(S(=O)(=O)Nc2ccc3oc(=O)sc3c2)c1	-20.6%	11.2µM*	.	-10.6%	?	46.4%
CCOC(=O)C1CCCN(C(=O)CSCc2ccccc2)C1 (centres undefined)	7.3%	3.9%	-1.0%	-0.6%	4.1%[12.7 µM]	28.4%
CC(C)(C)c1ccc(/C=N/Nc2nncn2N)cc1	-10.2%	-26.5%	.	-8.3%	39.8µM*	26.6%
COc1ccc(NC(=S)N(CCc2c(C)[nH]c3ccc(C)cc23)Cc2ccco2)cc1	?	18.6%	7.9%	?	79.4µM*	-9.8%
Cc1ccc(CNC(=O)CCc2nnc(Cc3ccc(-c4ccccc4)cc3)o2)o1	-12.5%	22.4µM*	-1.2%	-26.6%	-7.3%	12.4%
Clc1ccc(CN2CCN(c3ccccc3)CC2)cn1	-27.7%	8.2%	0.0%	-3.8%	4.8%	-19.1%
NC(=O)C[C@@H]1N[C@]2(C(=O)Nc3ccccc32)[C@@H]2C(=O)N(c3cc(C(F)(F)F)ccc3Cl)C(=O)[C@H]12	-19.4%	13.8%	-1.0%	-1.6%	50.1µM*	32.5%
CC(=O)N1CCN(S(=O)(=O)c2ccc(S(=O)(=O)N3CCCC(C)C3)cc2)CC1 (centres undefined)	-2.5%	14.0%	.	-4.0%	-2.3%	20.3%
CSc1nccc(-c2nn(-c3ccc(C)cc3)ccc2=O)n1	56.2µM*	-0.6%	4.6%	25.1µM*	8.6%	-6.1%
O=C1C(NS(=O)(=O)c2cccs2)=C(N2CCN(c3cccc(C(F)(F)F)c3)CC2)C(=O)c2ccccc21	39.8µM*	-9.5%	14.0%	10µM*	?	?
SMILES	JMJD2A Tudor inh	Sfp inh	TDP1 block	BAZ2B inh	G9a inh	HP1b binding inh
O=C(O)CCN1C(=O)C2CCCCC2C1=O (centres undefined)	-8.6%	2.1%	-1.8%	-2.6%	-62.5%	36.2%
O=C(Nc1cccc(NC(=O)c2ccccc2)n1)c1ccccc1	-8.3%	-6.4%	.	-25.4%	3.0%	45.2%
COc1ccc(S(=O)(=O)Nc2c(C(=O)O)[nH]c3ccc(OC)cc23)c(OC)c1	17.8µM*	25.1µM*	13.7%	44.7µM*	2.24µM*	44.7µM*
Cc1noc(C)c1NC(=O)N(C)C[C@@H]1Oc2ccc(NS(=O)(=O)c3c(C)noc3C)cc2C(=O)N([C@H](C)CO)C[C@H]1C	-12.6%	.	-5.7%	.	.	36.8%
COc1ccc(C(=O)NC2CCCc3ccccc32)cc1S(=O)(=O)N1CCOCC1 (centres undefined)	-12.4%	25.4%	0.0%	-4.2%	-5.6%[0.0925 µM]	4.7%
CC1CCC(N2CC(=O)N(C3CCCCC3)C(c3ccc(F)cc3)C2=O)CC1 (centres undefined)	6.1%	.	5.2%	-0.5%	-0.5%[59 µM]	31.9%
COc1ccc2cc(C)c3nnc(SCC(=O)Nc4nc(-c5ccccc5)cs4)n3c2c1	-34.2%	79.4µM*	2.1%	-35.6%	-2.6%[12.7 µM]	32.7%
CC(C)(C)OC(=O)NCCc1n[nH]c(=S)o1	?	79.4µM*	7.1%	-0.1%	.	32.4%
CCOc1ccc2nc(N3C(=O)C(O)=C(C(=O)c4ccco4)C3c3ccco3)sc2c1 (centres undefined)	39.8µM*	.	-17.3%	50.1µM*	?	-16.7%
COCCNC(=O)CN1CCN(C(c2ccccc2)c2ccccc2)CC1	8.91µM*	?	1.0%	?	14.1µM*	?
CCSc1oc(-c2cccs2)nc1S(=O)(=O)c1ccccc1	39.8µM*	?	0.0%	-2.5%	?	?
O=C(CNC1CCCCC1)Nc1cccc(C(F)(F)F)c1	-17.0%	8.4%	2.8%	5.7%	.	21.0%
O=C(COC(=O)c1cc(Cl)ccc1O)NCCNC(=O)COC(=O)c1cc(Cl)ccc1O	-11.6%	10.2%	10.2%	9.6%	39.8µM*	8.9%
